The text below walks through data of PubChem BioAssay.

Usually inhibition stands for the drop in the measured response relative to a control, in per cent.

Structures are written as SMILES. Records with an inconclusive call do not appear. Calls of active or inactive are those of the source.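 The calls were made as follows, unless noted: active = GFP signal, as percent of the solvent control, above the screen mean plus 3 SD, about 149; inconclusive = no reading because the compound's own fluorescence upset strain identification; inactive = the rest.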

Assay [1] can be described thus: yeast TOR pathway RPL19A-GFP modulators, primary screen, cell-based, S. cerevisiae, multiplex flow cytometry (AID 1862; in the data active = percent of DMSO control GFP below about 86%;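 also: lower values mimic rapamycin by blocking the RPL19A rise seen in DMSO cells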). Conditions: S. cerevisiae RPL19A-GFP strain, flow cytometry fluorescence, 3 h; at 10 µM; stronger effect = lower value. (A flow cytometer gives signals particle by particle.)
Assay [2] can be described thus: modulators of MEP2-GFP levels in yeast, primary screen, S. cerevisiae, multiplex flow cytometry (AID 1867;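 active = GFP response, as percent of the DMSO control, above the screen-wide mean plus 3 SD, about 139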;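 also: median GFP channel fluorescence of barcode-gated MEP2-GFP cells measured by flow cytometry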). The following applies: S. cerevisiae MEP2-GFP strain, 3 h, at 10 µM, stronger effect = higher value, 100% means same as DMSO wells.
Assay [3] can be described thus: modulators of CIT2-GFP expression in yeast, primary screen, S. cerevisiae, GFP fusion, multiplex flow cytometry (AID 1870;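 active = percent response above a set limit, the screen-wide mean plus 3 SD, cut at about 130% in these data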;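 also: barcoded CIT2-GFP strain pooled with four other GFP strains with rapamycin as positive control; median GFP fluorescence per well over plate mean of DMSO wells so 100% = DMSO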). The following applies: 3 h, at 10 µM, stronger effect = higher value.
Assay [4] is described as follows: modulators of LAP4-GFP expression in yeast, primary screen, S. cerevisiae, multiplex flow cytometry (AID 1873). The following applies: 3 h, at 10 µM, stronger effect = higher value.
Assay [5] in a line: modulators of AGP1-GFP expression in yeast TOR pathway, primary screen, cell-based, multiplex flow cytometry, S. cerevisiae (AID 1887;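 active = GFP signal above the screen-wide mean plus 3 SD, that is over about 124.5% of the solvent control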;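 also: AGP1-GFP fusion strain of S. cerevisiae within a five-strain barcoded multiplex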). The following applies: 3 h, at 10 µM, stronger effect = higher value.
Assay [6] in a line: inhibitors of CD8+ T cell-vesicle binding, pilot screen, LFA-1/ICAM-1 modulator project, MLPCN validation set, flow cytometry (AID 2523;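 active = response below a set limit, under 55% cells CD8-positive and vesicle-bound, and CD8 cells' 90th-percentile brightness under 279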;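 as to vesicle binding response: mean PE anti-B7-1 fluorescence of CD8+ cells relative to row control; 100% = QL9-loaded vesicles with DMSO vehicle in the same plate row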). The following applies: 2C mouse CD8+ T cells, at 7 µM, stronger effect = lower value; double positive events: measured here: CD8+/vesicle+ event percentage.
Assay [7] concerns the target Integrin beta-1 (Homo sapiens) + Integrin alpha-4 (Homo sapiens) (UniProt P13612+P05556). The assay is described as follows: inhibition of HUTS-21 binding to VLA-4, pilot screen, VLA-4 allosteric modulator project, U937 cells, HUTS-21 mAb, flow cytometry, validation set (AID 2674;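 active = inhibition above 50%, about 3 SD of the validation set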;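 also: antibody binding induced by the VLA-4 ligand LDV present at three times its Kd; 0% = LDV ligand with antibody and no compound and 100% = antibody without LDV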). The following applies: HUTS-21 LIBS mAb binding, at 6.7 µM, stronger effect = higher value, binding induced by LDV ligand.

Assay [8] is described as follows: superoxide lowering in aged yeast cells, pilot screen, validation compound set (AID 2706;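 active = superoxide response below 65% of plate, a cut near 3 SD across the whole screen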;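 also: yeast exposed to compound for one week at 30 degrees C before staining; 100% = mean of all compound wells on the same plate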). The following applies: S. cerevisiae aging, superoxide DHE fluorescence; at 10 µM; stronger effect = lower value.
Assay [9] addresses Beta-adrenergic receptor kinase 1 (Homo sapiens) (UniProt P25098). Briefly: GRK2 binders displacing RNA aptamer, biochemical, validation, human GRK2, bead flow cytometry (AID 488806;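 active = aptamer binding inhibition above 30%, about 3 SD of noise from non-fluorescent compounds; inactive = inhibition at or below 30%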). Conditions: bead-bound GRK2, FAM-aptamer displacement, at 10 µM, stronger effect = higher value.
The target of assay [10] is Beta-2 adrenergic receptor (Homo sapiens) (UniProt P07550). The assay is described as follows: beta2AR agonists driving receptor internalization, pilot screen, cell-based, FAP fluorogen, flow cytometry, validation set (AID 504459;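 active = percent response above 42, roughly 3 SD of non-fluorescent test compounds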;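 also: agonist-driven loss of surface beta2AR via internalization measured by FAP dye flow cytometry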). Conditions: Am2.2-beta2AR cells, FAP surface receptor flow cytometry; at 10 µM; stronger effect = higher value.
Chain of Beta-2 adrenergic receptor (Homo sapiens) (P07550 whole entry, looked up): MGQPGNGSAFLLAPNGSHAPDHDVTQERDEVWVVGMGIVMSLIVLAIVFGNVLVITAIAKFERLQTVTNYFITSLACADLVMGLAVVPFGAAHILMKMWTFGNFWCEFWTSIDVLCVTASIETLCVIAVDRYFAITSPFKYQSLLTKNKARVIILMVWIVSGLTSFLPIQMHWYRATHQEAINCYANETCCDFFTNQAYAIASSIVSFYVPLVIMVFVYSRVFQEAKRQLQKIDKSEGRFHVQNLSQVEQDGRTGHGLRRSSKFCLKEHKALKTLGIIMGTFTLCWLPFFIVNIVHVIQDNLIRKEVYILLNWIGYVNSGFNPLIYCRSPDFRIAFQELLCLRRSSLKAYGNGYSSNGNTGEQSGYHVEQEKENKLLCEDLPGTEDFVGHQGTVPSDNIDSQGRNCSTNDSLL
Assay [11] addresses AP-2 complex subunit beta (Homo sapiens) (UniProt P63010). Briefly: inhibitors of arrestin peptide binding to AP2, pilot screen, biochemical, validation set, GST-AP2 beads, flow cytometry (AID 504541;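 active = inhibition above 54%, about 3 SD of non-fluorescent compounds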;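 also: AP2 carries R879A mutation and is captured from E. coli lysate; bead-bound FITC arrestin peptide fluorescence measuring arrestin peptide binding to AP2; 0% = DMSO wells and 100% = excess unlabeled arrestin peptide control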). The following applies: FITC arrestin peptide, at 10 µM, stronger effect = higher value, AP2 beta2 appendage fragment, R879A mutant.
Assay [12] is described as follows: yeast V-ATPase proton transport modulators, S. cerevisiae, pHLuorin, HTS validation (AID 504600; in the data active = response above about 15%;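 also: plate controls were DMSO for no effect and reference compound for full effect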). The following applies: S. cerevisiae pHLuorin cytosolic pH, at 10 µM, stronger effect = higher value.
Assay [13] deals with anti-desmoglein-3 scFv antibody binding to human DSG3. The assay is described as follows: inhibitors of anti-DSG3 scFv binding to DSG3, pilot screen, biochemical, validation compound set, bead-based, flow cytometry (AID 588368;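 active = binding below the plate cutoff, the plate median minus 3 SD, with a reading above zero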;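 also: signal is the median channel fluorescence of bead-bound GFP antibody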). The following applies: Protein G beads, DSG3-Fc, scFv-GFP binding, at 10 µM, stronger effect = lower value.
The nature of assay [14]: inhibitors of fungal efflux pumps CDR1, CDR2, MDR1, pilot screen, validation compound set, multiplex, phenotypic (AID 588506;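 active = efflux inhibition above 0.42, the validation set average plus 4 SD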;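 also: Nile Red retained in cells so higher fluorescence means more efflux inhibition; 0 = negative control wells and 1 = enniatin B 25 µM full block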). Conditions: S. cerevisiae pump-expressing triplex, Nile Red efflux flow cytometry; at 10 µM; stronger effect = higher value; the pumps come from Candida albicans.
The target in assay [15] is ATP-binding cassette sub-family B member 6 (Homo sapiens) (UniProt Q9NP58). Briefly: ABCB6 transporter inhibitors, pilot screen, K562-ABCB6 cells, flow cytometry, validation set (AID 588550;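 active = inhibition above the screen-wide mean plus 3 SD, about 51%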;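 also: 0% = DMSO wells and 100% = benzethonium chloride 70 µM positive control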). The following applies: K562-ABCB6 porphyrin accumulation, 1 h, at 10 µM, stronger effect = higher value.
Chain of ATP-binding cassette sub-family B member 6 (Homo sapiens) (Q9NP58 whole entry, looked up): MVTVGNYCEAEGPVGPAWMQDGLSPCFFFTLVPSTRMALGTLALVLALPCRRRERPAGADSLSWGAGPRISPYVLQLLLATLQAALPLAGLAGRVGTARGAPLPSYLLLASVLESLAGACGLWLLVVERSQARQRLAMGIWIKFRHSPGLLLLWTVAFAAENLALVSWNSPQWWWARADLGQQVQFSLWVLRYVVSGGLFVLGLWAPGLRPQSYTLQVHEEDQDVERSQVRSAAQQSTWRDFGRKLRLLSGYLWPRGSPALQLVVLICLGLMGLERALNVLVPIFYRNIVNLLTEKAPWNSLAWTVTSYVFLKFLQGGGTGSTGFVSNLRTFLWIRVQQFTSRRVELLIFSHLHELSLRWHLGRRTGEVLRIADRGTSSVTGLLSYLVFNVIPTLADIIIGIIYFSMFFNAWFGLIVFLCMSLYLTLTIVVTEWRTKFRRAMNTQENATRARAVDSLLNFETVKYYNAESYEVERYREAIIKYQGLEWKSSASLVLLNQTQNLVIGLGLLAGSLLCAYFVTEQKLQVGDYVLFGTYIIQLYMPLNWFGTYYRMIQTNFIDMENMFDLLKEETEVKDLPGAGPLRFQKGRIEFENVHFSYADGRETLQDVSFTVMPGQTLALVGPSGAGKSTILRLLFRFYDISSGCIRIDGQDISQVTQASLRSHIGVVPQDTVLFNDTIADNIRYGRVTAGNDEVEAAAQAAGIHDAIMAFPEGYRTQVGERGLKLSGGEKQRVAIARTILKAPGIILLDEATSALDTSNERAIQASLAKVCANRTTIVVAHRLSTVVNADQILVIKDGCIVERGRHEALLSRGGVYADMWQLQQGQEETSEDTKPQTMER
A short description of assay [16]: promoters of myeloid differentiation in arrested cells, primary screen, cell-based, GFP/MAC1 double positive, flow cytometry, validation set (AID 588685;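 active = differentiation response of at least 50%, scaled between solvent and reference control, from cells with both markers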;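 also: compound exposure lasts four days before antibody staining and flow analysis; 0% = DMSO wells and 100% = 5 µM fulvestrant positive control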). Conditions: ER-HoxA9 marrow cells, stronger effect = higher value, normalized: vehicle 0, fulvestrant 100.

Chain of Integrin beta-1 (Homo sapiens) + Integrin alpha-4 (Homo sapiens) (P05556 whole entry, looked up): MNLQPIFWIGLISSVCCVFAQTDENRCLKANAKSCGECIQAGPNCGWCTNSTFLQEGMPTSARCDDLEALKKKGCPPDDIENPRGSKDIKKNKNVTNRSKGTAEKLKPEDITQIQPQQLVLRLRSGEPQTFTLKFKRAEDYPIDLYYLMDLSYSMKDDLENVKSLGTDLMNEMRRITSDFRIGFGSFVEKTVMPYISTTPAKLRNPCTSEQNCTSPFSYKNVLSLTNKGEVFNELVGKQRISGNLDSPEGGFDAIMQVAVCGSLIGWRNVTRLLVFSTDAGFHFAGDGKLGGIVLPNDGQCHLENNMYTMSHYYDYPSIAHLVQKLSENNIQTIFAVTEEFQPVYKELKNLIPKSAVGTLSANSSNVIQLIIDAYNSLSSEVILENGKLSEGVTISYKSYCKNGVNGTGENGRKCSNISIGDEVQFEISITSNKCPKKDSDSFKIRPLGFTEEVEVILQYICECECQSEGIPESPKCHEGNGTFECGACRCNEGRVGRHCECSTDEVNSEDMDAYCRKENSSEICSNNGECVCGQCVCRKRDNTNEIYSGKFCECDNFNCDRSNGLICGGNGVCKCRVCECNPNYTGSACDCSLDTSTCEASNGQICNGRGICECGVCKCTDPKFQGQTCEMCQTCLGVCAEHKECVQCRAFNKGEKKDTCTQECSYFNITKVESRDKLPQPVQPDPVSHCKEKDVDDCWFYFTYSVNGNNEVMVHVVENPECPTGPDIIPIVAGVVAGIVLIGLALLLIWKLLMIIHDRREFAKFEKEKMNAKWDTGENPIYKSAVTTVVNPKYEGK
Chain of Integrin beta-1 (Homo sapiens) + Integrin alpha-4 (Homo sapiens) (P13612 whole entry, looked up): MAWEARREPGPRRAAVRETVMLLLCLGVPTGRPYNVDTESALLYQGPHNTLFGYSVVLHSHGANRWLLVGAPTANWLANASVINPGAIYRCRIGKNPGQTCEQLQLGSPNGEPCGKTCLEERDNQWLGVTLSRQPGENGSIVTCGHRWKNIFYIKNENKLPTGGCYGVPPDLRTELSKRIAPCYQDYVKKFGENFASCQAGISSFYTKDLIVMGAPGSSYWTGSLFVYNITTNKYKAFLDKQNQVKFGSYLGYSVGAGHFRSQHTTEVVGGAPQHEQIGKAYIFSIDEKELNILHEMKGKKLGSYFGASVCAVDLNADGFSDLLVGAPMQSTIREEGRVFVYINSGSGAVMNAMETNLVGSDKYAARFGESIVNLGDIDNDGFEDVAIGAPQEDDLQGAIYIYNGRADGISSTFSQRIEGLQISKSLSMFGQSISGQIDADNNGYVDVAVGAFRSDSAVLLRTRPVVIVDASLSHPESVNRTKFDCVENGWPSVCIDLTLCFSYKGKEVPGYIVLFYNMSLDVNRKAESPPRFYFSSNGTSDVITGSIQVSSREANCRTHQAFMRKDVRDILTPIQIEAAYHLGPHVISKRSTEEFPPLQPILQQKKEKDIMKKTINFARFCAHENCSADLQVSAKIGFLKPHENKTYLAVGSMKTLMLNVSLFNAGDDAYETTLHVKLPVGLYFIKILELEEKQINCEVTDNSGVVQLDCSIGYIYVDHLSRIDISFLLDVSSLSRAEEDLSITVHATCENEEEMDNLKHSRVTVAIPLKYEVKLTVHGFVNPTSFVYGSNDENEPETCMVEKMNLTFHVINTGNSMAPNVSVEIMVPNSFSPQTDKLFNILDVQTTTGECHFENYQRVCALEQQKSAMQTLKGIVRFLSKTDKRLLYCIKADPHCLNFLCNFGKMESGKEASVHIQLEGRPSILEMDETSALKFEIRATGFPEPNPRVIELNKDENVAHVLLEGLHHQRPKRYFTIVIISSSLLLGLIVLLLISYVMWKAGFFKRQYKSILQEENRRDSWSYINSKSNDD
Chain of Beta-adrenergic receptor kinase 1 (Homo sapiens) (P25098 whole entry, looked up): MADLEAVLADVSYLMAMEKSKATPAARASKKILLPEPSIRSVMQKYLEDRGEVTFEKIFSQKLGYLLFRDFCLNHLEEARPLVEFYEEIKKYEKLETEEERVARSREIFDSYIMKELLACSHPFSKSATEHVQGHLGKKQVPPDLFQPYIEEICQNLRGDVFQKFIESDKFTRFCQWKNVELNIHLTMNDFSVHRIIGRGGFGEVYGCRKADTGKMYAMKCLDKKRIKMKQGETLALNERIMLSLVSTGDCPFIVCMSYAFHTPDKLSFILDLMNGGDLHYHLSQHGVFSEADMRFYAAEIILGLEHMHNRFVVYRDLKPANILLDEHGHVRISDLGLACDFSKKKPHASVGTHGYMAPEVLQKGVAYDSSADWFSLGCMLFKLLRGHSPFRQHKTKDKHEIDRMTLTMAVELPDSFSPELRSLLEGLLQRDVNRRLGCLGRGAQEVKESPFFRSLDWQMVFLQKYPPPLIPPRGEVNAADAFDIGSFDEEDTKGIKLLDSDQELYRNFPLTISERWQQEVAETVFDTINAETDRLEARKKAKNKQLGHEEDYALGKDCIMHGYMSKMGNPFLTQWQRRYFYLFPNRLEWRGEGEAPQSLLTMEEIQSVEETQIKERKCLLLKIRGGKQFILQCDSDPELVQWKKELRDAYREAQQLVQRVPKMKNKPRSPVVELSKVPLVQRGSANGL
Chain of AP-2 complex subunit beta (Homo sapiens) (P63010 whole entry, looked up, the tested form may be a part, one chain of several): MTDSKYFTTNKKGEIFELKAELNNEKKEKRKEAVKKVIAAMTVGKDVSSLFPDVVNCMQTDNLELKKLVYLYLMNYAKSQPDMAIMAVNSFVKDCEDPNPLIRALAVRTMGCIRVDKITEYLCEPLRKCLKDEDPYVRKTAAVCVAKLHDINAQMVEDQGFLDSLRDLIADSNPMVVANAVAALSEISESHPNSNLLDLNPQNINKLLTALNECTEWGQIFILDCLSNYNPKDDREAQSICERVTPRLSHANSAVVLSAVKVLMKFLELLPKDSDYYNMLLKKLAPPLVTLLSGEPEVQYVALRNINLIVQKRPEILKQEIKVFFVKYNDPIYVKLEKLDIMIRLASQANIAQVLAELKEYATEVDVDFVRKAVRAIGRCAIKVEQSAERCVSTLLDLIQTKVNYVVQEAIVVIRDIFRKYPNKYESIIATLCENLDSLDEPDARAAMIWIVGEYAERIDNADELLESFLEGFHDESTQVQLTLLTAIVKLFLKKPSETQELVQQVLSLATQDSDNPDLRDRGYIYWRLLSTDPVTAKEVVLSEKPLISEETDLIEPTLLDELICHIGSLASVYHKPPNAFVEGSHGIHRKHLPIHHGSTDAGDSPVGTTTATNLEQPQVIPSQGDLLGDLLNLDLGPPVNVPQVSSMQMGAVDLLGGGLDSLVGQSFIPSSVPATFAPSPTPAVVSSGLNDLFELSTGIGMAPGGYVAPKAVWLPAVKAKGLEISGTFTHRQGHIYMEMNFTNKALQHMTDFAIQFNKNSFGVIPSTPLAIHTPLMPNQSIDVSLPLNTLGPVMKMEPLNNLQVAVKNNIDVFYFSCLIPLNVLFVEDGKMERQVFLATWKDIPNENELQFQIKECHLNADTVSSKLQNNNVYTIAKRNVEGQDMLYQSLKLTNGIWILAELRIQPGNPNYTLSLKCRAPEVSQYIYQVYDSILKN

On to `CC(=O)N1CCn2c3c(c4cc(C)ccc42)CCCC31` (centres undefined), for which, in [1], the percent of DMSO control GFP was 99.7% (inactive). Also, the values for the GFP response vs DMSO in assay [2] and in assay [4] were 102% (inactive) and 123% (inactive), respectively. Further, the percent response of DMSO control in assay [3] was 98.3% (inactive). Moreover, the GFP response, % of DMSO in assay [5] is 111% (inactive). In [6], this compound had a double positive events of 62%. Besides, in assay [6], the vesicle binding response is 208% (inactive). Moreover, the inhibition in [7] is 0.59% (inactive); in assay [11], 61.1% (active); in assay [15], -1% (inactive). Moreover, the superoxide response (% of plate) in [8] was 122% (inactive). Moreover, the aptamer binding inhibition in assay [9] was 0% (inactive). Further, the values for the response in assay [10] and in [12] were 14.2% (inactive) and 4.65% (inactive), respectively. The binding (% of control) in assay [13] was 110% (inactive). Besides, in assay [14], the efflux inhibition (fraction of control) was 0.38 (inactive). For the same compound, the differentiation response in assay [16] is -4% (inactive).

Consider `CCn1ccnc1CN(C)Cc1cn(-c2cccc(C)c2)nc1-c1cccc(F)c1`, for which, in [1], the percent of DMSO control GFP is 104% (inactive). The GFP response vs DMSO is 95.6% (inactive) in [2] and 92.6% (inactive) in assay [4]. Besides, the percent response of DMSO control in [3] was 108% (inactive). In addition, the GFP response, % of DMSO in assay [5] is 104% (inactive). The double positive events in [6] is 63.6%. Moreover, the vesicle binding response in assay [6] was 145% (inactive). Besides, the inhibition in [7] was -7.79% (inactive); in [11] it was -10.8% (inactive); in assay [15], 21% (inactive). Besides, the superoxide response (% of plate) in [8] was 102% (inactive). Also, the aptamer binding inhibition in assay [9] is 4% (inactive). Besides, the response was -10.5% (inactive) in assay [10] and 3.23% (inactive) in assay [12]. For the same compound, the binding (% of control) in assay [13] was 105% (inactive). Also, the efflux inhibition (fraction of control) in assay [14] was 0.11 (inactive). The differentiation response in [16] was -14.8% (inactive).

As for `NC(=O)c1cccnc1`, the percent of DMSO control GFP in assay [1] was 86.7% (inactive). Moreover, the GFP response vs DMSO is 121% (inactive) in assay [2] and 79.8% (inactive) in assay [4]. Moreover, the percent response of DMSO control in assay [3] was 110% (inactive). Also, in [5], the GFP response, % of DMSO was 98.7% (inactive). For the same compound, in [6], the double positive events amounted to 45%. Besides, in assay [6], the vesicle binding response is 242% (inactive). In addition, the inhibition in [7] is 7.43% (inactive); in [11] it was -4.05% (inactive); in assay [15], 9% (inactive). In addition, in [8], the superoxide response (% of plate) was 111% (inactive). For the same compound, the aptamer binding inhibition in [9] was 3% (inactive). In addition, the response in assay [10] is 8.79% (inactive); in assay [12], 1.76% (inactive). Also, in assay [13], the binding (% of control) was 99.8% (inactive). In addition, the efflux inhibition (fraction of control) in [14] is -0.28 (inactive). The differentiation response in assay [16] is -1.64% (inactive).

Consider `C(=C\c1ccc2ccccc2n1)/c1ccccc1`, for which, in assay [1], the percent of DMSO control GFP was 102% (inactive). Besides, the figures for the GFP response vs DMSO in [2] and in assay [4] were 96.3% (inactive) and 97.4% (inactive), respectively. The percent response of DMSO control in assay [3] is 98.6% (inactive). In addition, the GFP response, % of DMSO in assay [5] was 93.2% (inactive). In assay [6], this compound had a double positive events of 63.3%. In addition, the vesicle binding response in assay [6] was 306% (inactive). Also, the figures for the inhibition in assay [7], in assay [11] and in [15] were -27.7% (inactive), -3.54% (inactive) and 114% (active), respectively. In [8], the superoxide response (% of plate) was 94.9% (inactive). Moreover, in [9], the aptamer binding inhibition is 3% (inactive). The response in [10] was 5.82% (inactive); in assay [12], 0.75% (inactive). In assay [13], the binding (% of control) is 105% (inactive). Moreover, the efflux inhibition (fraction of control) in assay [14] is -0.31 (inactive). The differentiation response in assay [16] was -8.8% (inactive).

For the compound `COc1ccc2nc(C)cc(Nc3ccccc3O)c2c1`, in assay [1], the percent of DMSO control GFP is 94.2% (inactive). For the same compound, the GFP response vs DMSO in [2] was 108% (inactive); in assay [4] it was 115% (inactive). The percent response of DMSO control in assay [3] is 90.1% (inactive). Besides, in assay [5], the GFP response, % of DMSO was 99.4% (inactive). For the same compound, the double positive events in assay [6] was 58%. In [6], the vesicle binding response was 120% (inactive). For the same compound, the inhibition in assay [7] was -7.25% (inactive); in assay [11], 3.21% (inactive); in assay [15], 9% (inactive). Besides, the superoxide response (% of plate) in assay [8] was 91.3% (inactive). In assay [9], the aptamer binding inhibition is -3% (inactive). Also, the response in assay [10] was 7.69% (inactive); in assay [12], 1.21% (inactive). For the same compound, the binding (% of control) in assay [13] is 101% (inactive). For the same compound, in assay [14], the efflux inhibition (fraction of control) is 0.01 (inactive). Besides, in assay [16], the differentiation response was -20% (inactive).

On to `CCSC(=O)CCCCCCCCCCCO`, for which, in assay [1], the percent of DMSO control GFP was 101% (inactive). Further, the GFP response vs DMSO in assay [2] is 103% (inactive); in [4], 127% (inactive). For the same compound, the percent response of DMSO control in [3] was 96.4% (inactive). For the same compound, the GFP response, % of DMSO in assay [5] is 106% (inactive). In addition, the double positive events in [6] is 59.6%. Further, the vesicle binding response in assay [6] is 348% (inactive). Besides, the inhibition was 20.2% (inactive) in [7], 41.3% (inactive) in assay [11] and -2% (inactive) in [15]. Besides, the superoxide response (% of plate) in [8] is 78.1% (inactive). Further, the aptamer binding inhibition in [9] is 0% (inactive). The response in assay [10] is -27.7% (inactive); in assay [12], 2.69% (inactive). Besides, the binding (% of control) in assay [13] was 103% (inactive). The efflux inhibition (fraction of control) in [14] was 0.17 (inactive). The differentiation response in [16] was -13.9% (inactive).

On to `Clc1ccc2c(c1)[C@H]1OCC[C@H]1[C@@H](c1ccco1)N2`, for which, in assay [1], the percent of DMSO control GFP is 108% (inactive). Besides, the results for the GFP response vs DMSO in assay [2] and in assay [4] were 105% (inactive) and 113% (inactive), respectively. Further, in assay [3], the percent response of DMSO control was 107% (inactive). For the same compound, the GFP response, % of DMSO in [5] is 88.8% (inactive). Further, the double positive events in assay [6] came to 54.8%. Besides, the vesicle binding response in [6] is 144% (inactive). In addition, the results for the inhibition in assay [7], in assay [11] and in assay [15] were 1.59% (inactive), 3.61% (inactive) and -23% (inactive), respectively. Also, the superoxide response (% of plate) in assay [8] is 103% (inactive). The aptamer binding inhibition in [9] was -1% (inactive). Besides, the response is 3.26% (inactive) in assay [10] and 3.05% (inactive) in assay [12]. Further, the binding (% of control) in assay [13] is 104% (inactive). The efflux inhibition (fraction of control) in assay [14] is 0.27 (inactive). Also, the differentiation response in assay [16] is -16.3% (inactive).
